Screening results deposited in PubChem by National Center for Advancing Translational Sciences (NCATS).
Sampled rows, rich in hits. Any-hit rate of the full collection: about 21%.
NS1 inh: inhibitors of influenza NS1 protein function; hit rate 0.4% among 270,000; Potency, µM (doses to about 46.1 µM), for the others: at the top dose activity, positive = more growth; calls by dose curve; further: potency means the concentration at half of the fitted maximal effect; actives are rising curves; nearly all actives have a fitted effect of over 50% in size
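Growth recovery, yeast-based: influenza A NS1 expressed in S. cerevisiae causes slow growth, and suppressors are detected by OD600. The parent strain without NS1 is used as positive control.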
Pf growth 96h: inhibits malaria parasite growth, 96 h; hit rate 6.9% among 320,000; AID 504834; Potency, µM (series often up to 28.7 µM), without a hit: at the highest dose activity change, negative = inhibition, actives largely listed as inhibitors; P. falciparum luciferase reporter growth, 96 h; further: potency means the concentration at half of the fitted maximal effect; on the % scale 0 is the no-effect control and ±100 the full control effect
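Cell-based qHTS: luciferase-tagged P. falciparum in erythrocytes (2% hematocrit, 0.05% parasitemia final) incubated with compounds for 96 hours, 37 C, 5% CO2; luciferase detection reagent then added and luminescence measured.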
Pf growth 48h: P. falciparum growth inhibition at 48 hours (one generation); Potency, µM (doses to about 28.7 µM), for the others: at the top dose activity change, negative = inhibition, most hits filed as inhibitors; P. falciparum luciferase growth in erythrocytes, 48 h; hit rate 5.9% among 310,000; AID 504832; further: potency means the concentration at half of the fitted maximal effect; on the % scale 0 is the no-effect control and ±100 the full control effect
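In quantitative HTS format, infected erythrocytes bearing luciferase-reporter parasites were treated for a single generation at 37 C. Luminescence after adding detection reagent served as the growth measure.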
Shiga inhibitor: inhibitors of Shiga toxin in Vero cells. Vero cells, Shiga toxin protein synthesis inhibition reporter. inhibition, % at 38.7 µM. hit rate 9.2% among 290,000; in the data active means inhibition mostly above about 28%, no sharp cut-off; inactive means mostly below about 43%; further: 0% is about no effect
CHX counter: counter-screen for Shiga toxin inhibitors: cycloheximide protein synthesis inhibition. hit rate 12% among 300,000. cell reporter, cycloheximide protein synthesis inhibition counterscreen. AID 2314. max response, %; in the data active means max response mostly above about 13%, no sharp cut-off; inactive means mostly below about 14%; further: read at 38.3 µM for the half of the compounds with a filed dose; 0% is about no effect
Sm TGR block: inhibitors of Schistosoma mansoni thioredoxin glutathione reductase; Q962Y6; purified TGR, DTNB reduction, TNB absorbance 405 nm; Potency, µM (top dose mostly 114 µM), inactives show at the top dose activity change, negative = inhibition, actives largely listed as inhibitors; hit rate 3% among 360,000; further: potency means the concentration at half of the fitted maximal effect; on the % scale 0 is the no-effect control and ±100 the full control effect; nearly all actives have a fitted effect of over 60% in size
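TGR 20 nM + NADPH 100 uM (dispensed conc.), cpd preinc 15 min RT; start with NADPH (500 uM addition) then DTNB (15 mM addition). Kinetic TNB absorbance, 405 nm filter. Four-parameter Hill fit across titration.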
* = called active by the depositor; u = inconclusive; x = no result given. Unless noted, the call rests on the fitted dose curve; in most records, active means well fitted curve in the direction sought with a large enough effect; inconclusive means small, poorly fitted or top-dose-only effect, or another doubt; inactive means no such curve, though single readings can be large; an effect the other way counts as inactive or inconclusive.

SMILES	NS1 inh	Pf growth 96h	Pf growth 48h	Shiga inhibitor	CHX counter	Sm TGR block
COCC(=O)Nc1ccc(OCc2ccccc2)cc1	7%	-1%	46%	61*	38*	-3%
Cc1nc(Nc2ccc3c(c2)OCCO3)c2oc3ccccc3c2n1	-129%	16%	12%	83*	26*	0%
O=C(Oc1ccc2ccccc2c1)c1cncc(Br)c1	10%	53%	x	-13	2	-2%
COc1cccc([C@@H]2Oc3ccc(OC)cc3C(=O)[C@H]2OC(=O)NCc2ccc3c(c2)OCO3)c1	2%	-104%	u	84*	64*	-26%
Nc1ccc2c(c1)C(=O)C(=O)c1ccccc1-2	-211%	u	x	-28	-9	-13%
O=C(Cn1ncc2c(=O)oc3ccccc3c21)N1CCc2ccccc2C1	-19%	35%	8%	7	2	9%
CCCC(=O)Nc1ccccc1Sc1ncnc2scc(-c3ccccc3)c12	6%	18%	4.7µM*	1	-2	0%
O=C(O)C1CCCCN1C(=O)c1ccc(S(=O)(=O)N2CCCC2)cc1 (stereo not drawn)	x	10%	-22%	x	x	-10%
COc1ccc(C(C)=O)cc1COc1nc(C)nc2ccccc12	x	9%	-5%	1	8	5%
CS(=O)(=O)Nc1ccc(OCc2ccccc2)cc1	0%	11%	x	55	19*	-8%
O=S(=O)(CCN1CCCCC1)Oc1ccc(Cl)cc1Cl	-4%	9%	-2%	15	-1	0.45µM*
COc1cccc(CNC(=O)C2CCN(S(=O)(=O)c3cn(C)cn3)CC2)c1	x	x	x	x	x	-1%
COc1cccc(NC(=O)c2nc(SC)ncc2Cl)c1	-3%	-23%	7%	29	9	4%
O=C(Oc1ccccc1OC(=O)N1CCOCC1)N1CCOCC1	2%	-10%	5%	7	-3	-2%
O=C(Nc1ccccc1)Nc1ccc(Cl)c([N+](=O)[O-])c1	-71%	-94%	u	81*	37*	2%
C=COCCNC(=O)Nc1ccc(Cl)c(Cl)c1	-41%	27%	-82%	54*	31*	7%
Cc1ccccc1OCCC(=O)Nc1ccc(F)c(Cl)c1	-48%	-12%	-4%	21	1	-10%
Cc1ccc(C(=O)c2cc(C)sc2NC(=O)CN2CCN(C(=O)c3ccco3)CC2)cc1	-4%	7%	1.3µM*	-12	-4	0%
COc1cccc(N2CCN(c3ccc4nnc(CCC(=O)Nc5ccccn5)n4n3)CC2)c1	1%	u	-23%	-3	1	-2%
C=CCNC(=O)c1ccc2c3n(nc2c1)-c1ccccc1CO3	-61%	242%	194%	46*	27*	10%
CCOc1ccc(-c2nnc(-c3ccco3)o2)cc1OCC	-61%	123%	53%	88*	46*	0%
CC1CCN(C(=O)Cn2c(=O)n(CCCC(=O)NCc3ccco3)c(=O)c3sccc32)CC1	10%	u	-16%	-4	-12	-18%
CC(=O)Nc1nc2ccccc2n1CCOc1ccccc1Cl	4%	12%	3.7µM*	-4	1	4%
CC1CCCC/C1=N\NC(=S)Nc1ccccc1 (stereo not drawn)	0%	u	-29%	30	18*	-18%
CCOC(=O)C1CCN(c2ncnc3c2nc2n3CCCCC2)CC1	x	x	x	x	x	1%
S=C(NCc1ccccc1)NC1CCCCC1	-7%	23%	-15%	1	10	-1%
CCc1cc(C(=O)OC)c(NC(=O)CN2CCN(C(=O)c3ccco3)CC2)s1	5%	u	1.7µM*	-7	-1	-16%
COc1ccc(-c2cnnn2-c2ccc(NC(=O)c3c(F)cccc3F)cc2)cc1	x	x	x	x	x	-8%
O=C(CSc1nc2ccsc2c(=O)n1NC(=O)c1ccccc1)NCc1ccco1	-5%	-9%	40%	35	14	-27%
CCCn1cnc2c1c(=O)n(CCCCC(C)=O)c(=O)n2C	-6%	56%	12µM*	x	x	x
